Assay results as given in PubChem BioAssay AID687001 (Broad Institute, 2013).
Potency and affinity values are given separately. Calls of active or inactive are those of the source.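 How the source made its calls: active means signal-lowering compounds whose fitted half-maximal concentration is at or below twice the top tested dose in every run; inconclusive means runs disagree, flat 30 to 70% inhibition, or poor curve fit; inactive means the rest.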

target: Protein S100-A4 (Homo sapiens) (UniProt P26447); assay: human S100A4 peptide interaction inhibition curves – biochemical, fluorescence polarization, cherry-picked hits, dose response (AID 687001); details: FP, S100A4/TAMRA-myosin IIA peptide binding; series mostly up to 11 µM
Sequence (P26447 whole entry, looked up): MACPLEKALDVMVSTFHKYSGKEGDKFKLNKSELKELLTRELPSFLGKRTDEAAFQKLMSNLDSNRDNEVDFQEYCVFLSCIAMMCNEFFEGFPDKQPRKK

outcome, inactive:
CCN(CC)C(=O)Oc1ccc2c(c1)O/C(=C\c1ccco1)C2=O
COc1ccc(CN2C(=O)c3ccccc3C2c2nnnn2Cc2ccccc2)cc1OC (centres undefined)
CCCCn1c(O)c(/C=C2\C=Nc3ccccc32)c(=O)[nH]c1=O
COc1ccc(C)cc1NS(=O)(=O)c1ccc2c(c1)N(C)CCO2
Cc1cc(C)c(NC(=O)CS(=O)CC(=O)NCCN2CCCCCC2)c(C)c1 (centres undefined)
Cc1ccc(S(=O)(=O)Nc2ccc3c(c2)C(=O)N([C@H](C)CO)C[C@@H](C)[C@H](CN(C)S(C)(=O)=O)OCCCC[C@@H](C)O3)cc1
CCC(=O)N1[C@@H]2c3ccc(-c4ccncc4)c(=O)n3C[C@H]1[C@H](CO)[C@H]2C(=O)NC1Cc2ccccc2C1
O=S(=O)(CCS(=O)(=O)c1ccccc1)c1ccccc1
CC(C)NC(=O)Nc1ccc2c(c1)C(=O)N([C@H](C)CO)C[C@@H](C)[C@H](CN(C)S(=O)(=O)c1ccccc1)OCCCC[C@@H](C)O2
O=C(C[C@@H]1CC[C@@H](NC(=O)NC2CCCC2)[C@H](CO)O1)NCc1ccc(F)cc1
Cc1oc(-c2ccccc2Cl)nc1CSCC(=O)O
CC(C)n1nnnc1C1c2ccccc2C(=O)N1Cc1cccc(F)c1 (centres undefined)
Cc1noc(C)c1S(=O)(=O)N(C)C[C@H]1Oc2ccc(N(C)C)cc2CC(=O)N([C@H](C)CO)C[C@H]1C
CC(C)NC(=O)N(C)C[C@@H]1Oc2c(NC(=O)Nc3cccc4ccccc34)cccc2C(=O)N([C@H](C)CO)C[C@H]1C
O=C(C1CCCC1)N1CCCCN2[C@H](CO)[C@@H](c3ccc(C#CC4(O)CCCC4)cc3)[C@H]2C1
CCCNC(=O)N1C[C@H](O)COC[C@@H]2O[C@@H](CC(=O)NCCCN3CCOCC3)CC[C@H]21
CCN(CC(=O)Nc1ccccc1C(F)(F)F)C(=O)c1ccc(NC(=O)c2cccs2)cc1
COc1cccc(-c2ccc3c(c2)[C@H]2[C@H](CCN2C(=O)c2ccc4c(c2)OCO4)[C@H](CO)N3C)c1
CC(C)NC(=O)Nc1ccc2c(c1)C(=O)N([C@@H](C)CO)C[C@H](C)[C@H](CN(C)C(=O)c1ccncc1)OCCCC[C@H](C)O2
O=C(c1ccccc1)c1ccc2nc(N3CCCCC3)c3nncn3c2c1
CN1CCN(S(=O)(=O)c2cccc(C(=O)NC3CCCC3)c2)CC1
Cc1cc(OCC(=O)NCCc2c[nH]c3ccccc23)c2c(C)cc(=O)oc2c1
C(=Cc1nc2ccccc2o1)c1ccc2c(c1)OCO2
COc1cccc(NC(=O)CN(C)C(=O)c2ccc(N3CCCCC3)c([N+](=O)[O-])c2)c1
